Molecules are shown by their SMILES. Calls of active or inactive are those of the source.

The assay relates to XIP peptide (Xip251-270) binding. As to the kind of experiment: XIP fragment 251-270 binding compounds – biochemical, small-molecule microarray, fluorescence 635/667 nm, 0.1 µg/mL protein, primary screen (AID 1182). The settings on record: fluorescent protein binding, 635 nm, higher = more signal, called active from +8 up or from −8 down.
As to `Cc1ccc(S[C@]2(C(=O)NCc3ccccc3)CC(=O)N(Cc3ccccc3C(F)(F)F)[C@@H]2c2ccc(CO)cc2I)cc1`, the composite z-score is 0.404 (inactive). Under `C=CCNC(=O)[C@@H]1[C@H]2C(=O)O[C@H](c3ccccc3)[C@H](c3ccccc3)N2[C@H](c2ccc(OCCO)cc2)[C@@]12C(=O)Nc1ccc(C#CC3=CCCCC3)cc12` stands 1.45 (inactive). Under `Cc1ccc(S[C@]2(C(=O)NCc3ccccc3)CC(=O)N(Cc3ccccc3Cl)[C@@H]2c2ccc(CO)cc2)cc1` stands 1.65 (inactive). Under `COc1cccc(C)c1NC(=O)O[C@H]1[C@H](OC(=O)Nc2ccccc2-c2ccccc2)[C@@H](OC(=O)Nc2ccccc2-c2ccccc2)[C@@H](OC)O[C@@H]1CO` stands 1.22 (inactive); under `Cc1ccc(N2C(=O)c3ccccc3[C@@H](C(=O)NCCN3CCOCC3)[C@@H]2c2ccc(CO)cc2)nc1`, 0.0616 (inactive). As for `C=CC[C@@]1(C(=O)NCCCOC)N=C(c2ccc(OCCCO)cc2)O[C@@H]1c1ccccc1CN=[N+]=[N-]`, the composite z-score was 0.204 (inactive). To `CC(=O)NCCCC[C@@H]1NC(=O)[C@H]2C[C@@H](C(=O)NCCCCCN)[C@@H](c3ccc(O)cc3)N2C1=O` belongs 0.222 (inactive); to `C=C(COC)C(=O)CC[C@H](OC(C)=O)c1ccc(CO)o1`, -0.153 (inactive). As for `Cc1cccc([C@H]2C[C@H]3C(Br)=C[C@@]2(CO)C(=O)[C@]32CO2)c1`, the composite z-score is 1.48 (inactive). To `[N-]=[N+]=NCc1ccccc1[C@H]1OC(c2ccc(OCCCO)cc2)=N[C@@]1(Cc1ccccc1N=[N+]=[N-])C(N)=O` belongs -0.19 (inactive); to `COc1ccc(C(O)C2C=CC3C(=O)N(c4ccccc4)C(=O)C3N2Nc2ccccc2F)c2ccccc12` (configuration not stated), 1.56 (inactive); to `CN1C(=O)C2C=CC(C(O)COCc3ccccc3)N(Nc3ccc([N+](=O)[O-])cc3[N+](=O)[O-])C2C1=O` (configuration not stated), 0.649 (inactive).

Turning to `O=C1O[C@@H](c2ccccc2)[C@@H](c2ccccc2)N2[C@@H](c3ccccc3OCCO)[C@]3(C(=O)Nc4ccc(C#CC5(O)CCCCCC5)cc43)[C@@H](C(=O)N3CCCCCCC3)[C@H]12`, the composite z-score is 5.76 (inactive). With `COC(=O)Cn1c(C(=O)N(C)C)cc2c1C[C@H]1CN(C(=O)c3ccccc3)[C@@](Cc3ccccc3)(C(=O)OC)[C@@H]21`, the composite z-score is -0.0872 (inactive).

Turning to `CCCCCCc1nc(Cc2cc(OC)c(OC)c(OC)c2)c(C)c2c1[Si](C(C)C)(C(C)C)OC2`, the composite z-score was -0.814 (inactive). For the compound `Cc1ccc(S[C@]2(C(=O)NC(C)C)CC(=O)N(Cc3ccccc3)[C@@H]2c2ccc(CO)cc2)cc1`, the composite z-score was 1.13 (inactive). To `CC(C)[Si](C#Cc1ccccc1)(O[C@H](c1ccccc1)c1cn(Cc2ccccc2)nn1)C(C)C` belongs 0.0554 (inactive). Under `CCOC(=O)C[C@H]1[C@H](OC(=O)c2cc3ccccc3oc2=O)[C@@H](NC(=O)c2ccc(-c3ccccc3)cc2)c2cc(OCCCO)ccc2N1C(=O)Cc1ccc(OC)cc1` stands 0.108 (inactive); under `CC(C)(C)OC(=O)CC[C@@]1(C(=O)N2CCOCC2)N=C(c2ccc(OCCCO)cc2)O[C@@H]1c1ccccc1CN=[N+]=[N-]`, 3.3 (inactive); under `CC[C@@H]1C=C(C(=O)O)[C@H](c2cccc(Cl)c2)N1S(=O)(=O)c1ccc(C)cc1`, 0.415 (inactive). Under `COC(=O)[C@H](Cc1ccccc1)N1CC(C)(OC)O[C@@H](Cc2ccccc2)[C@H]1/C=C/C1CC1` (some centres not stated) stands 0.242 (inactive); under `CO[C@H]1O[C@H](CO)[C@@H](OC(=O)Nc2ccccc2)[C@@H]2OC(=O)[C@@H](Cc3ccccc3)C/C=C/C[C@H](Cc3ccccc3)C(=O)O[C@@H]12`, 0.0585 (inactive); under `CCCCC=C[C@@H](NC(=O)C(C)(C)C)c1ccccc1`, 1.38 (inactive). As for `COc1ccc([Si](C)(C)[C@H]2[C@H](CC(=O)N3CCC[C@H]3CO)O[C@@]3(C(=O)N(Cc4cccc(N5CCCCC5=O)c4)c4ccccc43)[C@@H]2C)cc1`, the composite z-score was 2.57 (inactive).

Regarding `O=C(NCC(F)(F)F)[C@@H]1c2ccccc2C(=O)N(Cc2cc(C(F)(F)F)cc(C(F)(F)F)c2)[C@H]1c1ccc(CO)cc1`, the composite z-score was -0.398 (inactive).

With `CN1C(=O)C2C(C1=O)C1C=C(CCCO)C2C(C2CC2)N1C` (configuration not stated), the composite z-score is 0.58 (inactive). In the case of `C=CCNC(=O)[C@@H]1[C@H]2C(=O)O[C@H](c3ccccc3)[C@H](c3ccccc3)N2[C@H](c2ccc(O)cc2)[C@@]12C(=O)N(C(=O)OCCOC)c1ccc(C#CCC(C(=O)OC)C(=O)OC)cc12`, the composite z-score was 0.891 (inactive).

(Values after PubChem BioAssay.)
